Among the data in PubChem BioAssay (EPA / NIEHS) are outcome and AC50 values, retold here.

Records with an inconclusive call do not appear. Activity calls are given as the source filed them. Rule for the calls: active = hit-call score of the fitted dose curve at least 0.9, where 1 is the maximum; inconclusive = response in the unintended direction; inactive = score below 0.9.

What is called AC50 is the midpoint of the concentration-response curve, whichever way the signal moves.

Chain of chimpanzee Androgen Receptor (AR), AR (gene 747460) (O97775 whole entry, looked up): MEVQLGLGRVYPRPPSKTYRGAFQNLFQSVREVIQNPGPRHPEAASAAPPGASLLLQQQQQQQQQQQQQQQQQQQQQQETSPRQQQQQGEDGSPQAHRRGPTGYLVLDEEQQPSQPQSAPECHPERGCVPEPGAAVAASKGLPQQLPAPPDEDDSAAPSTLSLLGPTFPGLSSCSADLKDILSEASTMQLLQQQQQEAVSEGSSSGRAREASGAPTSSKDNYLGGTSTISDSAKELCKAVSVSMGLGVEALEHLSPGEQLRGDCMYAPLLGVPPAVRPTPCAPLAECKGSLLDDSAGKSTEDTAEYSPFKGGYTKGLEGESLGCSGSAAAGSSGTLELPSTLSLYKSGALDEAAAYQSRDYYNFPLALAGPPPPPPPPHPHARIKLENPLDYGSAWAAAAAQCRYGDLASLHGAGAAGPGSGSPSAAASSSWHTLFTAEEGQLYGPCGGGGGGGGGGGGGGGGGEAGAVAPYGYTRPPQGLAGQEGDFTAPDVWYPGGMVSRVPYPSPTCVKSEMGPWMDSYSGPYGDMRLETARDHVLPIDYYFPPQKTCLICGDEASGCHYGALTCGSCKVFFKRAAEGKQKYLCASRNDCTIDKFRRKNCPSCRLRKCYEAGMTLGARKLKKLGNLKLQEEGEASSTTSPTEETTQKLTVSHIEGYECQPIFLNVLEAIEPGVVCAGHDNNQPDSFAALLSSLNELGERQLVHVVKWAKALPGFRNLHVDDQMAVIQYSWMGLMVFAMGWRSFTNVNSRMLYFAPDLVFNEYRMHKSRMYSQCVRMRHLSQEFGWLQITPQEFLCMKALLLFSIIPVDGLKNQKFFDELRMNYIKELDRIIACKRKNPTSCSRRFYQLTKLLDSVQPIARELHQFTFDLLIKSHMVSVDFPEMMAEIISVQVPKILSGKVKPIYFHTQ

For one assay, the target named is human Constitutive Androstane Receptor (CAR), NR1I3 (gene 9970) (UniProt Q14994). Kind of assay: NVS_NR_hCAR_Antagonist: NovaScreen (NVS) Nuclear Receptor Binding Assay for human Constitutive Androstane Receptor Antagonism (CAR) (AID 2283344). The procedure, abridged: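 Cell-free TR-FRET binding read 1 h after dosing, antagonist mode; loss of signal versus DMSO baseline. Primary screen in duplicate at a single 25 uM; actives retested in concentration series.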
Chain of human Constitutive Androstane Receptor (CAR), NR1I3 (gene 9970) (Q14994 whole entry, looked up): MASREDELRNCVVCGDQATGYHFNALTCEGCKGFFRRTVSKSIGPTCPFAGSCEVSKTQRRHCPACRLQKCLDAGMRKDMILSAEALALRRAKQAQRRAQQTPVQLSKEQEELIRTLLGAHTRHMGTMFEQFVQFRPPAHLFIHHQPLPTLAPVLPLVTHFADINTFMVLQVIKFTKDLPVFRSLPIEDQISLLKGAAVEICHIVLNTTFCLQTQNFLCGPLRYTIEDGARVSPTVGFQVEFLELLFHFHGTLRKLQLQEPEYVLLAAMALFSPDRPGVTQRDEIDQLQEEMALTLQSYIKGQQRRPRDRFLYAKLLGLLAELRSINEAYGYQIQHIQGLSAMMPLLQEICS
As to `Cc1cccc(N)c1N`, the compound was classed as inactive.
As to `CCCCC(CC)COC(=O)c1ccc(C(=O)OCC(CC)CCCC)c(C(=O)OCC(CC)CCCC)c1` (stereo unspecified), the AC50 is 10.7 µM (active).
On the same count and under the same terms, as for `CCNS(=O)(=O)C(F)(F)C(F)(F)C(F)(F)C(F)(F)C(F)(F)C(F)(F)C(F)(F)C(F)(F)F`, the figure is 24.1 µM (active).
For the compound `Oc1ccccc1Cl`, the outcome was inactive.

For a further assay, the target named is chimpanzee Androgen Receptor (AR), AR (gene 747460) (UniProt O97775). Kind of assay: NVS_NR_cAR: NovaScreen (NVS) Nuclear Receptor Binding Assay for chimpanzee Androgen Receptor (AR) (AID 2283346).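 Note: radioligand displacement from AR measured by scintillation counting in a cell-free assay.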 In short, it runs like this:
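Cell-free radioligand displacement using receptor protein extracted from Sf9/Sf21 cells; bound radioligand measured by scintillation counting 72 hours after chemical dosing. Loss of signal versus DMSO baseline indicates binding; primary screen single-concentration in duplicate at 25 uM, actives followed in concentration series.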
In the case of `Cc1cccc(N)c1N`, the half-maximal activity concentration (AC50) is 5.01 µM (active).
`[Cl-].[Cl-].[Hg+2]`: the outcome was inactive.
As to `Nc1ccc([N+](=O)[O-])cc1`, the AC50 was 25 µM (active).
The same measure, in the same setting: as for `Oc1ccc2ccc3cccc4ccc1c2c34`, the figure is 8.27 µM (active); as for `CCC(C)c1ccc(O)cc1` (stereo unspecified), 23 µM (active).
Turning to `Nc1ccc(Oc2ccc(N)cc2)cc1`, the compound was classed as inactive.
`CN(C)[C@@H]1C(=O)C(C(N)=O)=C(O)[C@@]2(O)C(=O)C3=C(O)c4c(O)cccc4[C@@](C)(O)[C@H]3C[C@@H]12`: the concentration at half-maximal activity (AC50) is 37.4 µM (active).
